Shown are actives, neighbours in structure and some others; about 3.2% of the full set was active somewhere.
Y pestis TopoI: inhibitors of Yersinia pestis topoisomerase I. AID 504884. actives 0.064% (n = 360,000). activity, % at 10 µM. Y. pestis Topo-I cleavage product accumulation, plate reader; in the data active = activity above about 50%, passing the limit was not always enough
GDH-TPI inh: inhibits GDH-TPI coupling enzymes, artifact for Mtb FBA screen; GDH-TPI coupled enzyme counterscreen, NADH absorbance; inhibition, % at 4.8 µM; actives 1.2% (n = 360,000); AID 588335; in the data active = inhibition above about 30%;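 also: 0% = DMSO wells and 100% = wells lacking the enzyme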
PrPC TRFRET: cell surface PrPC inhibition, primary TR-FRET screen; TR-FRET read-out; actives 0.43% (n = 370,000); inhibition, % at 13.8 µM; AID 720596; in the data active = inhibition above about 24%; also: 0% = median of the test wells and 100% = reference compound wells
TcdB inh: blocks C. difficile toxin B glycohydrolase activity | inhibition, % at 9.99 µM | AID 652162 | P18177 | actives 0.24% (n = 350,000) | TcdB glycohydrolase enzymatic assay, plate reader; in the data active = inhibition above about 10%
FBA Mtb inh: inhibits M. tuberculosis FBA enzyme; P9WQA3; actives 2.3% (n = 360,000); purified M. tuberculosis FBA, fluorescence read-out; AID 588726; inhibition, % at 1 µM; in the data active = inhibition above about 27%;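 also: 0% = vehicle and 100% = reference inhibitor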
Target sequence (P9WQA3 whole entry, looked up): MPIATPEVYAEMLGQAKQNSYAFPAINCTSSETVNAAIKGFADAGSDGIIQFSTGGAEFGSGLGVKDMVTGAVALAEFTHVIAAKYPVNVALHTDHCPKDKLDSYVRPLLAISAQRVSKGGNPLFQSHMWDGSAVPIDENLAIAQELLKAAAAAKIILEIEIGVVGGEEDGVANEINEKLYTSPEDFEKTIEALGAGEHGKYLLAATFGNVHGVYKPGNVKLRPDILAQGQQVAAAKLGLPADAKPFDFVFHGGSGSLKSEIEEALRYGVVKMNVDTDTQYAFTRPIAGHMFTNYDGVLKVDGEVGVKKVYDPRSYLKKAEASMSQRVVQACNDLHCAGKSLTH
The depositor's hits bear a star.

Screening CCOC(=O)c1cc(-c2ccccc2)nc2nc(N(CC)CC)sc12 returned Y pestis TopoI 29, GDH-TPI inh 10, PrPC TRFRET -18, TcdB inh 4 and FBA Mtb inh 65*.
Screening O=C1NC(=Nc2ccccc2Cl)S/C1=C\c1ccc(C(=O)O)cc1 returned Y pestis TopoI 5, GDH-TPI inh 41*, PrPC TRFRET 5, TcdB inh 0 and FBA Mtb inh -2.
Screening C=C(C)c1cccc(C(C)(C)NC(=O)Nc2ccc(C)cn2)c1 returned Y pestis TopoI 17, GDH-TPI inh -1, PrPC TRFRET 15, TcdB inh 1 and FBA Mtb inh 0.
`Cn1c(N/N=C/c2c[nH]c3ccccc23)nc2ccccc21` gave Y pestis TopoI -26, GDH-TPI inh 58*, PrPC TRFRET 9 and FBA Mtb inh 2.
For Cc1cc(/C=C2\C(=N)N3N=C(CC(=O)N4CCOCC4)SC3=NC2=O)c(C)n1-c1ccccc1 the results were Y pestis TopoI 13, GDH-TPI inh 34*, PrPC TRFRET -12, TcdB inh 2 and FBA Mtb inh 1.
Screening CC(C)C(=O)N1CCN(c2nc(-c3ccccc3)c3c(c2C#N)CCCC3)CC1 returned Y pestis TopoI 15, GDH-TPI inh 8, PrPC TRFRET -8 and FBA Mtb inh 1.
For CCCCc1cc(=O)oc2c(CN(C)C)c(O)c(Cl)cc12 the results were Y pestis TopoI 2, GDH-TPI inh 12 and PrPC TRFRET -2.
For COc1ccc(NC(=O)N(C)C[C@H]2OCc3ccccc3-c3c(n(C)c4ccccc34)C(=O)N([C@H](C)CO)C[C@@H]2C)c(OC)c1 the results were TcdB inh 0.
CCCC(=O)Nc1ccc2c(c1)OC[C@@H](C)N(C(=O)Cc1ccccn1)C[C@@H](C)[C@H](OC)CN(C)C2=O was read as TcdB inh 1.
Nc1ccc2oc(-c3ccc4nc[nH]c4c3)nc2c1 was read as Y pestis TopoI -1, GDH-TPI inh 31*, PrPC TRFRET 1 and FBA Mtb inh 6.
Screening CCCCc1cc(=O)oc2c3c(cc(OCC(=O)NCCCO)c12)OC(C)(C)CC3 returned Y pestis TopoI -2, GDH-TPI inh 10, PrPC TRFRET 2, TcdB inh 0 and FBA Mtb inh active.
COc1ccc2oc(=Nc3cc(F)ccc3F)c(C(N)=O)cc2c1 was read as Y pestis TopoI 6, GDH-TPI inh 5, PrPC TRFRET 7, TcdB inh 6 and FBA Mtb inh 21.
For CC(=O)Nc1c(C#N)c(-c2ccccc2)c(C#N)c(=O)n1-c1ccc(C)cc1 the results were Y pestis TopoI 8, GDH-TPI inh 33*, PrPC TRFRET -3, TcdB inh 3 and FBA Mtb inh 1.
Screening N#Cc1c2c(c(NCCOCCO)n3c1nc1ccccc13)CCCC2 returned Y pestis TopoI 6, GDH-TPI inh 10, PrPC TRFRET -23, TcdB inh 1 and FBA Mtb inh 15.
Screening Cc1ccc(NC(=S)Nc2cccc3ccccc23)cc1 returned Y pestis TopoI -24, GDH-TPI inh 7, PrPC TRFRET -2, TcdB inh 1 and FBA Mtb inh 21.
O=C(CSc1ccccc1)Nc1cc(S(=O)(=O)N2CCOCC2)ccc1N1CCOCC1 was read as Y pestis TopoI 14, GDH-TPI inh -5, PrPC TRFRET -1, TcdB inh 12* and FBA Mtb inh -10.
For COCCNc1oc(-c2ccccc2Cl)nc1C#N the results were Y pestis TopoI 3, GDH-TPI inh 15, PrPC TRFRET -2, TcdB inh 2 and FBA Mtb inh 9.
CC(=O)Oc1ccc2occ(/C=N/c3cc(=O)[nH]c(=S)[nH]3)c(=O)c2c1 was read as Y pestis TopoI -2, GDH-TPI inh 39*, PrPC TRFRET -1, TcdB inh -1 and FBA Mtb inh -1.
O=C(N/N=C/c1ccccn1)c1ccc([N+](=O)[O-])cc1Cl was read as Y pestis TopoI 3, GDH-TPI inh 11, PrPC TRFRET -25, TcdB inh 11* and FBA Mtb inh 3.
O=C(O)c1cc(Cl)ccc1-c1ccc(/C=C/c2cc(C(F)(F)F)[nH]c(=O)n2)o1 was read as Y pestis TopoI 11, GDH-TPI inh 16, PrPC TRFRET -10, TcdB inh 0 and FBA Mtb inh 7.
`Cc1ccc(N=Cc2c(C)[nH]n(-c3ccccc3)c2=O)nc1` gave Y pestis TopoI 0, GDH-TPI inh 4, PrPC TRFRET 7, TcdB inh 1 and FBA Mtb inh 4.
